{"source": "the supplement of paper PMC8728848", "binders": {"B1": {"name": "GS14009A-pdi-495-27-495 (Parabacteroides distasonis) (protein)", "chain": "FEEVNTDPDSPTDVPTTNLLAYSLYYTSYRLYDRWFAMDEPMTFCGYASKMTYIDESRYNFRTGVQDTNWEYLYRILNNLKDIEKRATFNETPNMLNVSKVMQVHLMQVATDRWRDVPYTDAAKMTDGILQPKYDKQEDIYPGLLATLKEAADGFADGGSDDLGEGDLLFGGDIEKWQRYCNSMRLRLAMRISEVSPALAKETVEEVMGNPTKYPIMESNDDNAFFWWIGTDPNYYEPMADGYRTRKTEYCAADVIVDHMNTREDPRRSSYFQPTKESVEAGEPKYVGYTIGAKANAVASKYSIWGARFFTDLAGFSPYMRVAEPWFCVAEASMLGWNTGISAEDAYNKAVTYSMEENSVSAEDIADYLANAGKFTNDKKQIYYEEWVAMFKQGMEGWSLYRRTGVPDNLYPAPGRPANYSNHNVPPFRSPYPDKERNLNNANCAPFDAEVVDNLWGKQMWWDTRTGVH"}}, "assay_in_all_cases": "glycan array binding signal (z-score within array); higher = stronger binding", "conditions_in_all_cases": "glycan notation: IUPAC condensed, linker removed", "key": {"[1]": {"biological_target": "Gal3S(b1-3)[Fuc(a1-4)]GlcNAc", "outline": "(§1)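 Glycan array binding is given as a within-array Z-score, which can be read as non-binding when negative. The arrays, 3228 of them, came from the Consortium for Functional Glycomics database and were retained only where the protein sequence was available. Z-scores were averaged across arrays of the same protein sequence at different concentrations or buffers and across linkers.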"}, "[2]": {"biological_target": "GalNAc(b1-4)GlcNAc(b1-3)GalNAc(b1-4)GlcNAc", "outline": "as §1"}, "[3]": {"biological_target": "Glc(a1-4)Glc(a1-4)Glc(a1-4)Glc", "outline": "as §1"}, "[4]": {"biological_target": "GlcA(b1-6)Gal", "outline": "as §1"}, "[5]": {"biological_target": "GlcNAc(a1-4)Gal(b1-4)GlcNAc(b1-3)Gal(b1-4)Glc", "outline": "as §1"}, "[6]": {"biological_target": "GlcNAc(a1-4)Gal(b1-4)GlcNAc(b1-3)Gal(b1-4)[Fuc(a1-3)]GlcNAc(b1-3)Gal(b1-4)[Fuc(a1-3)]GlcNAc", "outline": "as §1"}, "[7]": {"biological_target": "GlcNAc(b1-2)[GlcNAc(b1-6)]Man(a1-6)[GlcNAc(b1-2)Man(a1-3)]Man(b1-4)GlcNAc(b1-4)[Fuc(a1-6)]GlcNAc", "outline": "as §1"}, "[8]": {"biological_target": "GlcNAc(b1-3)Gal(b1-4)GlcNAc(b1-3)Gal(b1-4)GlcNAc(b1-2)[GlcNAc(b1-3)Gal(b1-4)GlcNAc(b1-3)Gal(b1-4)GlcNAc(b1-6)]Man(a1-6)[GlcNAc(b1-3)Gal(b1-4)GlcNAc(b1-3)Gal(b1-4)GlcNAc(b1-2)Man(a1-3)]Man(b1-4)GlcNAc(b1-4)[Fuc(a1-6)]GlcNAc", "outline": "as §1"}, "[9]": {"biological_target": "GlcNAc(b1-3)Gal(b1-4)GlcNAc(b1-6)[GlcNAc(b1-3)Gal(b1-3)]GalNAc", "outline": "as §1"}, "[10]": {"biological_target": "GlcNAc(b1-6)GalNAc", "outline": "as §1"}, "[11]": {"biological_target": "Kdn(a2-3)Gal(b1-4)GlcNAc", "outline": "as §1"}, "[12]": {"biological_target": "Neu5Ac(a2-3)Gal(b1-3)GalNAc(b1-4)[Neu5Ac(a2-8)Neu5Ac(a2-3)]Gal(b1-4)Glc", "outline": "as §1"}, "[13]": {"biological_target": "Neu5Ac(a2-3)Gal(b1-3)[GlcNAc(b1-6)]GalNAc", "outline": "as §1"}, "[14]": {"biological_target": "Neu5Ac(a2-3)Gal(b1-4)GlcNAc(b1-2)[Neu5Ac(a2-3)Gal(b1-4)GlcNAc(b1-4)]Man(a1-3)[GlcNAc(b1-4)][Neu5Ac(a2-3)Gal(b1-4)GlcNAc(b1-4)Man(a1-6)]Man(b1-4)GlcNAc(b1-4)GlcNAc", "outline": "as §1"}, "[15]": {"biological_target": "Neu5Ac(a2-3)Gal(b1-4)GlcNAc(b1-3)Gal(b1-4)GlcNAc(b1-3)Gal(b1-4)GlcNAc(b1-2)Man(a1-3)[Neu5Ac(a2-3)Gal(b1-4)GlcNAc(b1-3)Gal(b1-4)GlcNAc(b1-3)Gal(b1-4)GlcNAc(b1-2)Man(a1-6)]GalNAc", "outline": "as §1"}, "[16]": {"biological_target": "Neu5Ac(a2-3)Gal(b1-4)GlcNAc(b1-6)GalNAc", "outline": "as §1"}, "[17]": {"biological_target": "Neu5Ac(a2-3)Gal(b1-4)[Fuc(a1-3)]GlcNAc", "outline": "as §1"}, "[18]": {"biological_target": "Neu5Ac(a2-3)Gal6S(b1-4)GlcNAc", "outline": "as §1"}, "[19]": {"biological_target": "Neu5Ac(a2-3)[GalNAc(b1-4)]Gal(b1-4)Glc", "outline": "as §1"}, "[20]": {"biological_target": "Neu5Ac(a2-6)Gal(b1-4)GlcNAc(b1-2)Man(a1-3)[Man(a1-6)]Man(b1-4)GlcNAc(b1-4)GlcNAc", "outline": "as §1"}, "[21]": {"biological_target": "Neu5Ac(a2-6)Gal(b1-4)GlcNAc(b1-2)Man(a1-3)[Neu5Ac(a2-3)Gal(b1-4)GlcNAc(b1-2)Man(a1-6)]Man(b1-4)GlcNAc(b1-4)GlcNAc", "outline": "as §1"}, "[22]": {"biological_target": "Neu5Ac(a2-6)Gal(b1-4)GlcNAc(b1-3)Gal(b1-4)GlcNAc(b1-3)Gal(b1-4)GlcNAc", "outline": "as §1"}, "[23]": {"biological_target": "Neu5Gc(a2-3)Gal(b1-4)GlcNAc", "outline": "as §1"}}, "note": "This is one part of a sample in which the strongest signals are shown more often than they occur."}
{"binder": "B1", "values": [{"measurement": "glycan array binding signal (z-score)", "setting": "[1]", "value": 0.01}, {"measurement": "glycan array binding signal (z-score)", "setting": "[2]", "value": -0.71}, {"measurement": "glycan array binding signal (z-score)", "setting": "[3]", "value": -0.358}, {"measurement": "glycan array binding signal (z-score)", "setting": "[4]", "value": 0.626}, {"measurement": "glycan array binding signal (z-score)", "setting": "[5]", "value": -0.147}, {"measurement": "glycan array binding signal (z-score)", "setting": "[6]", "value": 1.93}, {"measurement": "glycan array binding signal (z-score)", "setting": "[7]", "value": -0.199}, {"measurement": "glycan array binding signal (z-score)", "setting": "[8]", "value": 2.44}, {"measurement": "glycan array binding signal (z-score)", "setting": "[9]", "value": 0.415}, {"measurement": "glycan array binding signal (z-score)", "setting": "[10]", "value": 0.174}, {"measurement": "glycan array binding signal (z-score)", "setting": "[11]", "value": -0.615}, {"measurement": "glycan array binding signal (z-score)", "setting": "[12]", "value": -0.25}, {"measurement": "glycan array binding signal (z-score)", "setting": "[13]", "value": -0.177}, {"measurement": "glycan array binding signal (z-score)", "setting": "[14]", "value": 0.12}, {"measurement": "glycan array binding signal (z-score)", "setting": "[15]", "value": 1.45}, {"measurement": "glycan array binding signal (z-score)", "setting": "[16]", "value": -0.512}, {"measurement": "glycan array binding signal (z-score)", "setting": "[17]", "value": -0.201}, {"measurement": "glycan array binding signal (z-score)", "setting": "[18]", "value": -0.508}, {"measurement": "glycan array binding signal (z-score)", "setting": "[19]", "value": -0.129}, {"measurement": "glycan array binding signal (z-score)", "setting": "[20]", "value": -0.647}, {"measurement": "glycan array binding signal (z-score)", "setting": "[21]", "value": -0.631}, {"measurement": "glycan array binding signal (z-score)", "setting": "[22]", "value": -0.311}, {"measurement": "glycan array binding signal (z-score)", "setting": "[23]", "value": -0.276}]}
